Reference: PubChem BioAssay
For some assays here: Measured potencies and affinities stand elsewhere. Activity calls are given as the source filed them. Unless noted, how the calls were made is not given here.

Assays:
[1] = antimalarial activity against Dd2 strain (AID 2302;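 active means growth inhibition above 50% at the single 2 µM test dose, taken to imply half-maximal potency below 2 µM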;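 further: 0% = DMSO untreated growth and 100% = chloroquine plus artemisinin killed control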); conditions: P. falciparum Dd2 in RBCs, LDH growth readout, 72 h; at 2 µM; stronger effect = higher value
[2] = human hepatoma cell viability loss – ATP luminescence, cytotoxicity control for P. falciparum antimalarial project, primary screen (AID 2303;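 active means inhibition above 50%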;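 further: 0% = DMSO wells and 100% = digitonin-killed cells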); conditions: HepG2 viability, 24-48 h, at 10 µM, stronger effect = higher value
[3] = biological target: L-lactate dehydrogenase (Plasmodium falciparum (isolate CDC / Honduras)) (UniProt Q27743); experiment: PfLDH activity inhibition – cell lysate, 3D7 strain, counter-screen for P. falciparum growth inhibition project (AID 2304);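 further: 0% = vehicle and 100% = reference inhibitor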; conditions: P. falciparum 3D7 crude extract, LDH APAD/NBT absorbance; at 2 µM; stronger effect = higher value
[4] = inhibition of 3D7 malaria parasite growth – strain 3D7 (AID 2306);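 further: 0% = DMSO wells and 100% = chloroquine plus artemisinin control wells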; conditions: P. falciparum 3D7 erythrocytic growth, LDH absorbance, 72 h; at 2 µM; stronger effect = higher value
[5] = biological target: Calcium-dependent protein kinase 1 (Plasmodium falciparum (isolate 3D7)) (UniProt P62344); experiment: PfCDPK1 kinase inhibitors, biochemical, TCAMS library (AID 1159585; cut-off not given, nearly all actives have IC50 up to about 0.98 µM;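 further: inhibitors leave more ATP so luminescence rises with inhibition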); conditions: recombinant PfCDPK1, Kinase-Glo ATP depletion luminescence
[6] = biological target: Plasmodium falciparum protein kinase 6 (PK6, PF3D7_1337100) (UniProt Q8IDW1); experiment: PfPK6 kinase inhibitors, biochemical, TCAMS library (AID 1159586); conditions: recombinant PfPK6, Kinase-Glo ATP depletion luminescence
[7] = biological target: Protein kinase 7 (PK7), Plasmodium falciparum 3D7 (PF3D7_0213400) (UniProt Q7YTF7); experiment: inhibition of Plasmodium PK7 catalytic activity – biochemical, TCAMS antimalarial set, Kinase-Glo luminescence (AID 1159587); conditions: recombinant PfPK7, Kinase-Glo ATP depletion luminescence
[8] = biological target: Calcium-dependent protein kinase 4 (Plasmodium falciparum (isolate 3D7)) (UniProt Q8IBS5); experiment: PfCDPK4 kinase inhibitors, biochemical, TCAMS library (AID 1159588; cut-off not given, nearly all actives have IC50 up to about 0.91 µM); conditions: recombinant PfCDPK4, Kinase-Glo ATP depletion luminescence
Sequence of Calcium-dependent protein kinase 4 (Plasmodium falciparum (isolate 3D7)) (Q8IBS5 whole entry, looked up): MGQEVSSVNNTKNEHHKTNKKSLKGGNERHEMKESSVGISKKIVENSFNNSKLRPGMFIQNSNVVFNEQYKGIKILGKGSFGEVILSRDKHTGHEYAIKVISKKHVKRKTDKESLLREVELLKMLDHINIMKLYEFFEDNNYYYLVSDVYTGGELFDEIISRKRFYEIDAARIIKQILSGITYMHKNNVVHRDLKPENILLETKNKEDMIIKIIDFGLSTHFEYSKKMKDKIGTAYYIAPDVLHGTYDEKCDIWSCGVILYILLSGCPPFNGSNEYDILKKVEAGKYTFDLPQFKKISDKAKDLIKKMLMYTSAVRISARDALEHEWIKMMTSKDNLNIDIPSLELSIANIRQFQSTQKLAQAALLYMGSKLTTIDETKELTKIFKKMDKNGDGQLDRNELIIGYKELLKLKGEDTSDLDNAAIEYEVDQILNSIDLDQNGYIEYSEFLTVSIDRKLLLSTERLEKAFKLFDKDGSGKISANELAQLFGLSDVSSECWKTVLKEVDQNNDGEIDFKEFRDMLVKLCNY

Sequence of Calcium-dependent protein kinase 1 (Plasmodium falciparum (isolate 3D7)) (P62344 whole entry, looked up): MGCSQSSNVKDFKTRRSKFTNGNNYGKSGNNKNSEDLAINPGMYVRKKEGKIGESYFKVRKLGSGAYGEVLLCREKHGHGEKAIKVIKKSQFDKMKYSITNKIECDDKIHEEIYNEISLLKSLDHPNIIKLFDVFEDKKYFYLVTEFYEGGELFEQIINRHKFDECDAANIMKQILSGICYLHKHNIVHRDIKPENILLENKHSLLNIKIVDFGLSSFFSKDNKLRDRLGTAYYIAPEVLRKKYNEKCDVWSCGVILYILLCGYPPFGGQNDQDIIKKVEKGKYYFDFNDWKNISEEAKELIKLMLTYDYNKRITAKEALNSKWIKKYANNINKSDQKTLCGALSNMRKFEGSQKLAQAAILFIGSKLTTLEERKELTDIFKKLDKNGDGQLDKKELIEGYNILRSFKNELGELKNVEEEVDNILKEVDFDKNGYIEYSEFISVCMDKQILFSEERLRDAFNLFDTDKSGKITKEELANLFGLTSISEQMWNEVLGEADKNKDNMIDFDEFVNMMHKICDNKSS
Sequence of Plasmodium falciparum protein kinase 6 (PK6, PF3D7_1337100) (Q8IDW1 1-305): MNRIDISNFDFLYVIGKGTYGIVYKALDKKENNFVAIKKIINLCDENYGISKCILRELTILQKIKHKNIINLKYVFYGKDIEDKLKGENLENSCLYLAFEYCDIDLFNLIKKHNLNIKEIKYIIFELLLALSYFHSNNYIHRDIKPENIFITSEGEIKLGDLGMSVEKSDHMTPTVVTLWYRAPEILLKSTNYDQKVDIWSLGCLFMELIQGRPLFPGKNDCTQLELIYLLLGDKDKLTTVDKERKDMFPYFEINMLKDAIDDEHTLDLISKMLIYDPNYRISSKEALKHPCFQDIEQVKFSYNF
Sequence of L-lactate dehydrogenase (Plasmodium falciparum (isolate CDC / Honduras)) (Q27743 whole entry, looked up): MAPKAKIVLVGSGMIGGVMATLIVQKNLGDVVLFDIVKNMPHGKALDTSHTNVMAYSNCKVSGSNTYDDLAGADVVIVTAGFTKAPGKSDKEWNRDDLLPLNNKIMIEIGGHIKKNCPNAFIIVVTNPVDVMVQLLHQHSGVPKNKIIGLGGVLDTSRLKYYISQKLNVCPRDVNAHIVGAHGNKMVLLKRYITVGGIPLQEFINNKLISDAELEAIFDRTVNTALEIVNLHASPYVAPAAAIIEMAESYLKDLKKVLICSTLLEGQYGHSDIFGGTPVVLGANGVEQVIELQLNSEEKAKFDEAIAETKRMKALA
Sequence of Protein kinase 7 (PK7), Plasmodium falciparum 3D7 (PF3D7_0213400) (Q7YTF7 1-343): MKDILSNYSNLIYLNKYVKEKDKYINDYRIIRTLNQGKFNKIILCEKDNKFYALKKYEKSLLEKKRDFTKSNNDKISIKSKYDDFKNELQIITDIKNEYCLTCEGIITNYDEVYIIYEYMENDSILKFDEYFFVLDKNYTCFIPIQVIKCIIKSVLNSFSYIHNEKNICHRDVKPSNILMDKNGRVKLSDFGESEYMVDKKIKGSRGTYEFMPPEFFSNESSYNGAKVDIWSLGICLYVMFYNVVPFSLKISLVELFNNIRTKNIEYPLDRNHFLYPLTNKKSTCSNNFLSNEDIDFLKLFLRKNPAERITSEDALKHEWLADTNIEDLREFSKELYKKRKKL

CC(C)c1ccc(CN2CCCCC(NC(=O)c3cc(-c4ccccc4F)cs3)C2)cc1 (stereo unspecified)
inactive: inhibition [2] 18% | inhibition [3] -2% | outcome [5] | outcome [6] | outcome [7] | outcome [8]
active: growth inhibition [1] 84% | growth inhibition [4] 99%

COc1cc2nc(N3CCC(CNC(=O)c4ccc(-c5ccc(C(=O)N(C)C)cc5OCCN(C)C)cc4)CC3)nc(N)c2cc1OC
inactive: growth inhibition [1] -1% | inhibition [2] -1% | inhibition [3] -6% | outcome [5] | outcome [6] | outcome [7] | outcome [8]
active: growth inhibition [4] 95%

CCn1c(CN2CCN(Cc3ccccc3)CC2)nc2cc(NC(=O)c3cccs3)ccc21
active: growth inhibition [1] 95% | growth inhibition [4] 97%
inactive: inhibition [2] 0% | inhibition [3] 2% | outcome [5] | outcome [6] | outcome [7] | outcome [8]

Cc1cnc2ccc(NS(=O)(=O)c3sc4ccc(Cl)cc4c3C)cc2c1N1CCNCC1
inactive: growth inhibition [1] -1% | inhibition [2] -9% | inhibition [3] 4% | outcome [5] | outcome [6] | outcome [7] | outcome [8]
active: growth inhibition [4] 99%

N#Cc1ccccc1N1CCN(C2CCC(NC(=O)c3n[nH]c4cc(C(F)(F)F)ccc34)CC2)CC1 (stereo unspecified)
active: growth inhibition [4] 84%
inactive: growth inhibition [1] 34% | inhibition [2] 15% | inhibition [3] -4% | outcome [5] | outcome [6] | outcome [7] | outcome [8]

CCN(CC)S(=O)(=O)c1ccc(Cl)c(C(=O)Nc2ccc3nc(C)sc3c2)c1
active: growth inhibition [1] 94% | growth inhibition [4] 96%
inactive: inhibition [2] 9% | inhibition [3] -4% | outcome [5] | outcome [6] | outcome [7] | outcome [8]

CN(c1ccc2c(c1)nc(Nc1cc(C(C)(C)C)on1)n2C)c1ccnc(Nc2ccc(CS(C)(=O)=O)cc2)n1
active: inhibition [2] 77% | growth inhibition [4] 89%
inactive: growth inhibition [1] 13% | inhibition [3] -6% | outcome [5] | outcome [6] | outcome [7] | outcome [8]

CCc1ccc(CN(CCCOc2cccc(CC(=O)NCc3cnc[nH]3)c2)Cc2ccc(-n3ccnc3)cc2)cc1
inactive: growth inhibition [1] 28% | inhibition [2] 1% | inhibition [3] -2% | outcome [5] | outcome [6] | outcome [7] | outcome [8]
active: growth inhibition [4] 99%

Fc1ccccc1C=NNc1ccnc2ccc(C(F)(F)F)cc12
inactive: inhibition [2] 5% | inhibition [3] 3% | outcome [5] | outcome [6] | outcome [7] | outcome [8]
active: growth inhibition [1] 61% | growth inhibition [4] 100%

COc1cc2c(=O)c(Cc3ccc(Cl)cc3)c(C)[nH]c2cc1F
inactive: growth inhibition [1] 28% | inhibition [2] 13% | inhibition [3] 1% | outcome [5] | outcome [6] | outcome [7] | outcome [8]
active: growth inhibition [4] 85%

c1ccc(Oc2ccc(Nc3ccnc4ccc(-c5ccco5)cc34)cc2)cc1
active: growth inhibition [4] 87%
inactive: growth inhibition [1] 32% | inhibition [2] -4% | inhibition [3] -1% | outcome [5] | outcome [6] | outcome [7] | outcome [8]

Cc1cc(C)c2nc(N3CCC(C(=O)NCCCN4CCC(N5CCCCC5)CC4)CC3)sc2c1
active: inhibition [2] 99% | growth inhibition [4] 99%
inactive: growth inhibition [1] 34% | inhibition [3] -5% | outcome [5] | outcome [6] | outcome [7] | outcome [8]

COc1ccc2ccccc2c1C=NNc1cc(C)nc2c(C)cccc12
inactive: inhibition [2] -3% | inhibition [3] -4% | outcome [5] | outcome [6] | outcome [7] | outcome [8]
active: growth inhibition [1] 94% | growth inhibition [4] 102%

Cc1ccccc1C1CCN(C2CCC(NC(=O)/C=C/c3ccc(C#N)cc3)CC2)CC1 (stereo unspecified)
inactive: growth inhibition [1] 13% | inhibition [2] 39% | inhibition [3] 0% | outcome [5] | outcome [6] | outcome [7] | outcome [8]
active: growth inhibition [4] 87%

O=c1cc(NCCCN(Cc2cc3c(Cl)cc(Cl)cc3[nH]2)Cc2cc3c(Cl)cc(Cl)cc3[nH]2)[nH]c2ccccc12
active: growth inhibition [1] 80% | growth inhibition [4] 87%
inactive: inhibition [2] 23% | inhibition [3] -6% | outcome [5] | outcome [6] | outcome [7] | outcome [8]

Cc1nc(-c2nc(NCc3ccccn3)ncc2-c2ccsc2)sc1C
inactive: inhibition [2] -2% | inhibition [3] 4% | outcome [5] | outcome [6] | outcome [7] | outcome [8]
active: growth inhibition [1] 87% | growth inhibition [4] 92%

CCC(Nc1noc(-c2c(-c3ccccc3)noc2C)n1)c1ccccc1 (stereo unspecified)
active: growth inhibition [1] 85% | growth inhibition [4] 99%
inactive: inhibition [2] 4% | inhibition [3] 1% | outcome [5] | outcome [6] | outcome [7] | outcome [8]

CN1CCN(Cc2ccc(-c3ccc4c(Nc5ccc(F)cc5Cl)ccnc4c3)o2)CC1
active: growth inhibition [1] 100% | growth inhibition [4] 100%
inactive: inhibition [2] 8% | inhibition [3] -3% | outcome [5] | outcome [6] | outcome [7] | outcome [8]

Cn1cncc1-c1ccc2ncnc(Nc3ccc4c(cnn4Cc4ccccc4)c3)c2c1
inactive: inhibition [2] 1% | inhibition [3] -3% | outcome [5] | outcome [6] | outcome [7] | outcome [8]
active: growth inhibition [1] 99% | growth inhibition [4] 100%

N=c1n(CCN2CCCCC2)c2ccccc2n1CC(=O)c1cccc([N+](=O)[O-])c1
active: growth inhibition [4] 94%
inactive: growth inhibition [1] 0% | inhibition [2] 10% | inhibition [3] -1% | outcome [5] | outcome [6] | outcome [7] | outcome [8]

Cc1[nH]c(C)c(-c2ccc(Cl)cc2Cl)c(=O)c1Br
active: growth inhibition [1] 57% | growth inhibition [4] 87%
inactive: inhibition [2] 3% | inhibition [3] -4% | outcome [5] | outcome [6] | outcome [7] | outcome [8]

CCn1ncc2c(NC3CCOCC3)c(CNC(=O)c3ccnn3C)c(C)nc21
inactive: inhibition [2] -11% | inhibition [3] -2% | outcome [5] | outcome [6] | outcome [7] | outcome [8]
active: growth inhibition [1] 98% | growth inhibition [4] 98%

O=C(NCCCCN1CCC(c2ccc3c(c2OCCCO)CCCC3)CC1)c1ccc(-c2ccc(C(F)(F)F)cc2)cc1
active: growth inhibition [1] 53% | inhibition [2] 98% | growth inhibition [4] 83%
inactive: inhibition [3] 1% | outcome [5] | outcome [6] | outcome [7] | outcome [8]

COC(=O)c1cccc(CNCc2ccc(-c3ccc(-c4nc5ccc(C(F)(F)F)cc5[nH]4)cc3)cc2)c1
inactive: inhibition [2] 22% | inhibition [3] 0% | outcome [5] | outcome [6] | outcome [7] | outcome [8]
active: growth inhibition [1] 98% | growth inhibition [4] 101%

CC(C)CNCc1cccc(-c2cccc(CNC3CCN(Cc4ccccc4)CC3)c2)c1
inactive: inhibition [2] 32% | inhibition [3] -2% | outcome [5] | outcome [6] | outcome [7] | outcome [8]
active: growth inhibition [1] 99% | growth inhibition [4] 102%

COc1ccc2nccc(NN=Cc3cccc(C)n3)c2c1
active: growth inhibition [1] 99% | growth inhibition [4] 100%
inactive: inhibition [2] 16% | inhibition [3] 3% | outcome [5] | outcome [6] | outcome [7] | outcome [8]

CN1CCCC(CN2CCN(Cc3cccc(-c4ccc(-c5nc6ccc(F)cc6[nH]5)cc4)c3)CC2)C1 (stereo unspecified)
active: growth inhibition [1] 100% | inhibition [2] 78% | growth inhibition [4] 101%
inactive: inhibition [3] -1% | outcome [5] | outcome [6] | outcome [7] | outcome [8]

CC(C)Oc1cc2c(cc1NS(=O)(=O)c1ccc(-c3ccc(Cl)cc3)cc1)CCN(C)CC2
inactive: inhibition [3] -3% | outcome [5] | outcome [6] | outcome [7] | outcome [8]
active: growth inhibition [1] 65% | inhibition [2] 100% | growth inhibition [4] 99%

CCN(CC)CCNc1ccnc2c3ccccc3n(C)c12
active: growth inhibition [1] 99% | growth inhibition [4] 101%
inactive: inhibition [2] 14% | inhibition [3] -4% | outcome [5] | outcome [6] | outcome [7] | outcome [8]

Cc1nc2ccc3ccc(CNc4ccc(C(=O)N[C@@H](CCC(=O)O)C(=O)N[C@@H](Cc5cccs5)C(=O)O)c(F)c4)cc3c2c(=O)[nH]1
inactive: inhibition [2] 43% | inhibition [3] 4% | outcome [5] | outcome [6] | outcome [7] | outcome [8]
active: growth inhibition [1] 96% | growth inhibition [4] 97%

Cc1nc(N)nc(N)c1CCCOc1ccccc1Br
inactive: growth inhibition [1] 5% | inhibition [3] 5% | outcome [5] | outcome [6] | outcome [7] | outcome [8]
active: inhibition [2] 53% | growth inhibition [4] 97%

N#Cc1ccc(-c2ccc(C(=O)NCCCCN3CCC(c4ccc5c(c4OCc4ccccn4)CCCC5)CC3)cc2)cc1
inactive: growth inhibition [1] 39% | inhibition [2] 37% | inhibition [3] 6% | outcome [5] | outcome [6] | outcome [7] | outcome [8]
active: growth inhibition [4] 96%

O=C(/C=C/c1ccc(Cl)cc1)NCCCCCN1CCCC(C(=O)Nc2ccc(Cl)cc2)C1 (stereo unspecified)
active: growth inhibition [4] 94%
inactive: growth inhibition [1] 6% | inhibition [2] 24% | inhibition [3] 8% | outcome [5] | outcome [6] | outcome [7] | outcome [8]

CCNc1cc(C(=O)N[C@@H](Cc2ccccc2)[C@H](O)CNC23CC4CC(CC(C4)C2)C3)cc(N2CCCCS2(=O)=O)c1
active: growth inhibition [1] 99% | growth inhibition [4] 98%
inactive: inhibition [2] 3% | inhibition [3] -2% | outcome [5] | outcome [6] | outcome [7] | outcome [8]

Cc1ccc(CNC(=O)c2cnc(N3CCN(c4ccncc4)CC3)c(Cl)c2)cc1
inactive: growth inhibition [1] 6% | inhibition [2] 27% | inhibition [3] -3% | outcome [5] | outcome [6] | outcome [7] | outcome [8]
active: growth inhibition [4] 92%

O=C(COc1ccc(C(=O)c2ccccc2)cc1)Nc1nccs1
active: growth inhibition [4] 94%
inactive: growth inhibition [1] 18% | inhibition [2] 0% | inhibition [3] 2% | outcome [5] | outcome [6] | outcome [7] | outcome [8]

COc1ccc(Nc2nc(NC3CCN(Cc4ccccc4)CC3)cc(-c3ccncc3)n2)cc1
active: growth inhibition [4] 88%
inactive: growth inhibition [1] 40% | inhibition [2] 26% | inhibition [3] 0% | outcome [5] | outcome [6] | outcome [7] | outcome [8]
